From PubChem BioAssay (NCATS) come the findings set out here.

Assay [1] in a line: Quantitative High-Throughput drug screen in 47 multiple myeloma cell lines against the NCATS MIPE library collection: MM1S_ATCC cell viability assay (AID 1918980). Also: nearly all actives have a fitted effect of over 45% in size. An outline of the steps:
(§1)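 Inhibition of viability over 48 h was scored by ATP content (CellTiter-Glo) in 500-cell wells. Zero and full viability were defined by media-only and DMSO-only wells.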

Assay [2] is described as follows: Quantitative High-Throughput drug screen in 47 multiple myeloma cell lines against the NCATS MIPE library collection: MM1R_ATCC cell viability assay (AID 1918981). Also: nearly all actives have a fitted effect of over 35% in size. The method, boiled down: as §1
Assay [3] in a line: Quantitative High-Throughput drug screen in 47 multiple myeloma cell lines against the NCATS MIPE library collection: LP1_DSMZ cell viability assay (AID 1918982). Also: nearly all actives have a fitted effect of over 35% in size. An outline of the steps: as §1
Assay [4] is described as follows: Quantitative High-Throughput drug screen in 47 multiple myeloma cell lines against the NCATS MIPE library collection: KMS28PE_JCRB cell viability assay (AID 1918983). Also: nearly all actives have a fitted effect of over 35% in size. The method, boiled down:
as §1

The nature of assay [5]: Quantitative High-Throughput drug screen in 47 multiple myeloma cell lines against the NCATS MIPE library collection: L363_DSMZ cell viability assay (AID 1918984). Also: nearly all actives have a fitted effect of over 40% in size. The method, boiled down: as §1
Assay [6] is described as follows: Quantitative High-Throughput drug screen in 47 multiple myeloma cell lines against the NCATS MIPE library collection: OCIMY7_PLB cell viability assay (AID 1918987). Also: nearly all actives have a fitted effect of over 65% in size. To be noted: OCI-MY7 myeloma viability, CellTiter-Glo ATP, 48 h; viability (% of DMSO): at 45.8 µM (top of the series). The method, boiled down: as §1
(In general: In ATP-based viability assays light output follows the ATP content of the culture.)

Assay [7] in a line: Quantitative High-Throughput drug screen in 47 multiple myeloma cell lines against the NCATS MIPE library collection: OCIMY5_PLB cell viability assay (AID 1918988). Also: nearly all actives have a fitted effect of over 65% in size. An outline of the steps: as §1
A short description of assay [8]: Quantitative High-Throughput drug screen in 47 multiple myeloma cell lines against the NCATS MIPE library collection: OPM1_PLB cell viability assay (AID 1918989). Also: nearly all actives have a fitted effect of over 40% in size. An outline of the steps:
as §1

The nature of assay [9]: Quantitative High-Throughput drug screen in 47 multiple myeloma cell lines against the NCATS MIPE library collection: SKMM1_PLB cell viability assay (AID 1919863). Also: nearly all actives have a fitted effect of over 35% in size. To be noted: SKMM1 myeloma viability, CellTiter-Glo ATP, 48 h; viability: stronger effect = lower value. An outline of the steps:
as §1

Assay [10] is described as follows: Quantitative High-Throughput drug screen in 47 multiple myeloma cell lines against the NCATS MIPE library collection: KMS34_JCRB cell viability assay (AID 1918985). Also: nearly all actives have a fitted effect of over 40% in size. The method, boiled down:
as §1

Molecules are shown by their SMILES. Results filed as inconclusive are left out. Values without a mark were called inactive. Calls of active or inactive are those of the source. Calls follow the shape of the dose curve; as a rule, active = well fitted cell-killing curve with a large enough effect; inconclusive = small, poorly fitted or top-dose-only effect, or effect the other way; inactive = no such curve, though single readings can be large or run the other way.
Potency is read from the fitted curve at half-maximal effect.

On to `Oc1ccc(-c2ccc(-c3cc(Nc4cccc(CNC5CC5)c4)n[nH]3)cc2)c(O)c1`, for which the Potency in [1] is 1660 nM (active); in assay [2], 2350 nM (active); in assay [3] it was 2640 nM (active); in assay [4], 5260 nM (active); in [5], 148 nM (active); in [6] it was 4690 nM (active). In addition, the Potency in assay [7] is 1480 nM (active); in assay [8], 1050 nM (active); in assay [9], 5260 nM (active).
In the case of `CCCCCCCCc1ccc(CCC(N)(CO)CO)cc1`, the Potency in assay [1] was 7430 nM (active); in assay [2], 9350 nM (active); in [3] it was 13200 nM (active); in [4], 18700 nM (active); in assay [5], 4180 nM (active); in [6] it was 11800 nM (active). The Potency is 14800 nM (active) in [7], 4690 nM (active) in assay [8] and 23500 nM (active) in [9].
In general, viability refers to a read-out of living cells in per cent, often relative to untreated cells. For the molecule `COc1ccc(CCC(=O)c2c(O)cc(O[C@@H]3O[C@H](CO)[C@@H](O)[C@H](O)[C@@H]3O[C@@H]3O[C@@H](C)[C@H](O)[C@@H](O)[C@@H]3O)cc2O)cc1O`, the Potency in assay [1] is 9350 nM (active); in [6], 10500 nM (active). The Potency result in assay [2], in assay [3], in [4], in assay [10] and in assay [8] was “inactive” each time. For the same molecule, the viability in assay [9] was 101%.
Regarding `COc1ccc(C=Cc2cc(OC)c(OC)c(OC)c2)cc1NC(=O)[C@H](N)CO`, the Potency in assay [1] is 20.9 nM (active); in [2], 14.8 nM (active); in [3], 1.7 nM (active); in assay [4], 9.3 nM (active); in assay [5], 9.3 nM (active); in [6] it was 1 nM (active). The Potency in assay [7] was 2.6 nM (active); in [8] it was 1 nM (active); in [9], 5.9 nM (active).
On to `CS(=O)(=O)N1CCc2c(-c3cnc(N)nc3)nc(N3CCOCC3)nc21`, for which the Potency in [1] is 235 nM (active); in assay [2], 209 nM (active); in assay [3], 33.2 nM (active); in [4] it was 118 nM (active); in assay [10] it was 833 nM (active); in assay [7], 332 nM (active). The Potency in assay [8] is 332 nM (active).
In the case of `Cc1cnc(Nc2ccc(CN3CCOCC3)cc2)nc1Nc1cccc(S(=O)(=O)NC(C)(C)C)c1`, the Potency in assay [1] is 5900 nM (active); in assay [2], 4690 nM (active); in assay [3], 5900 nM (active); in assay [4] it was 9350 nM (active); in [10] it was 2350 nM (active); in assay [6] it was 526 nM (active). The figures for the Potency in [7], in [8] and in assay [9] were 1870 nM (active), 935 nM (active) and 5260 nM (active), respectively.
As for `C=CC(=O)N1CCc2ccc(-n3c(=O)ccc4cnc5ccc(-c6cnn(C)c6)cc5c43)cc21`, the Potency in assay [1] is 2640 nM (active); in [2] it was 2350 nM (active); in assay [3], 1480 nM (active); in [4], 4690 nM (active); in [5] it was 833 nM (active); in [10], 935 nM (active). The Potency was 3320 nM (active) in assay [7], 833 nM (active) in assay [8] and 1320 nM (active) in [9].
With `COC1=C2C[C@@H](C)C[C@H](OC)[C@@H](O)[C@@H](C)C=C(C)[C@H](OC(N)=O)[C@@H](OC)C=CC=C(C)C(=O)NC(=CC1=O)C2=O`, the Potency in assay [1] was 59 nM (active); in assay [2] it was 37.2 nM (active); in [3] it was 1180 nM (active); in [4] it was 132 nM (active); in assay [5], 7430 nM (active); in assay [6], 74.3 nM (active). In addition, the Potency in assay [8] is 418 nM (active); in assay [9], 2090 nM (active).
As for `c1cncc(CN2CCC(n3ncc4c(N5CCOCC5)nc(-c5ccc6[nH]ccc6c5)nc43)CC2)c1`, the Potency in assay [1] was 5900 nM (active); in assay [2], 5900 nM (active); in assay [3], 5900 nM (active); in [4], 6620 nM (active); in assay [10], 5900 nM (active); in assay [6], 9350 nM (active). The Potency in [7] is 13200 nM (active); in [9], 23500 nM (active).
`Cc1ccc([N+](=O)[O-])cc1S(=O)(=O)N(C)N=Cc1cnc2ccc(Br)cn12`: the Potency in assay [1] was 29.6 nM (active); in assay [2], 33.2 nM (active); in assay [3] it was 26.4 nM (active); in assay [4], 41.8 nM (active); in assay [10] it was 14.8 nM (active); in assay [7], 18.7 nM (active). The Potency in assay [8] is 8.3 nM (active); in assay [9], 52.6 nM (active).
Take `C=C1C(=O)O[C@H]2[C@@H]1CCC(C)=CCC[C@@]1(C)O[C@@H]21`: the Potency was 5900 nM (active) in assay [1]; 3720 nM (active) in assay [2]; 5900 nM (active) in [3]; 7430 nM (active) in assay [4]; 9350 nM (active) in assay [5]; 2090 nM (active) in assay [10]. The Potency is 4690 nM (active) in assay [8] and 16600 nM (active) in [9].
Regarding `CN1[C@H]2CC(OC(=O)[C@@H](CO)c3ccccc3)C[C@H]1[C@H]1O[C@H]12` (some centres not stated), the Potency result in assay [1], in assay [2], in assay [3], in [4], in assay [5] and in [10] was “inactive” each time. For the same molecule, the Potency entry in [8] was “inactive”.
`C=CC1=C(C(=O)O)N2C(=O)[C@@H](NC(=O)C(=NO)c3csc(N)n3)[C@H]2SC1`: the Potency result in [1], in assay [2], in assay [3], in assay [4], in assay [10] and in assay [7] was “inactive” in each case. In [8], the Potency entry was “inactive”.
As for `C[C@H](NC(=O)Cc1cc(F)cc(F)c1)C(=O)N[C@H](C(=O)OC(C)(C)C)c1ccccc1`, the Potency result in assay [1], in assay [2], in assay [3], in assay [4] and in assay [5] was “inactive” each time. The viability in assay [9] was 105%.
